The source of these data is ChEMBL document CHEMBL3433997, “St. Jude Leishmania screening dataset” (2016).

Common to all, as to type: functional
Assay [1] deals with Solute carrier family 2, facilitated glucose transporter member 1 (Homo sapiens) (UniProt P11166). In words: ST_JUDE_LEISH: Cytotoxicity at 2uM final concentration against transgenic Leishmania Mexicana promastigotes LmGLUT1 that are glucose transport deficient and complemented with the human glucose transporter GLUT1. Activity is measured by DNA content using SYBR green in vitro.
Solute carrier family 2, facilitated glucose transporter member 1 (Homo sapiens), sequence (P11166 whole entry): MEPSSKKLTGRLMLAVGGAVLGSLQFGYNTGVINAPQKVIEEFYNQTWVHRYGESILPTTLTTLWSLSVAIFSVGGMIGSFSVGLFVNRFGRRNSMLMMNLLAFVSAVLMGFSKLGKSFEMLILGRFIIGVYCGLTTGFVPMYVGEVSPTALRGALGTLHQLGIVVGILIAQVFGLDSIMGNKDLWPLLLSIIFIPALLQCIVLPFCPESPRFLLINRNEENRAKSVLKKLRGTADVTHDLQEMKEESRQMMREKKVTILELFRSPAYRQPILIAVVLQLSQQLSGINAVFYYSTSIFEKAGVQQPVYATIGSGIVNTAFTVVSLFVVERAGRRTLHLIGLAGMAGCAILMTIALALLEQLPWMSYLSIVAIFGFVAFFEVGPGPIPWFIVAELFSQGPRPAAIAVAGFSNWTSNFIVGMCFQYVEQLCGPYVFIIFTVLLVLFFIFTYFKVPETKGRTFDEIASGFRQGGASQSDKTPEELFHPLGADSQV

Assay [2] concerns the target Hexose transporter 1 (Plasmodium falciparum) (UniProt O97467). Briefly: ST_JUDE_LEISH: Cytotoxicity at 2uM final concentration against transgenic Leishmania Mexicana promastigotes LmPfHT that are glucose transport deficient and complemented with the Plasmodium falciparum hexose transporter. Activity is measured by DNA content using SYBR green in vitro.
Assay [3] has as its target Glucose transporter (Leishmania mexicana) (UniProt O61059). Briefly: ST_JUDE_LEISH: Cytotoxicity at 2uM final concentration against transgenic Leishmania Mexicana promastigotes LmGT2 that are glucose transport deficient and complemented with the L. Mexicana glucose transporter 2. Activity is measured by DNA content using SYBR green in vitro.

Consider `COc1cccc(Nc2nnc(SCC(=O)NNC(=O)c3ccccn3)s2)c1`, for which the inhibition in assay [1] was 0.56%; in assay [2] it was 2.27%; in assay [3], -1.42%.
The corresponding values for `Cn1c(=O)c2cc(C(=O)NCCCN3CCCCCC3)sc2c2ccccc21` are 2.89%, 4.91% and 5.05%.
The corresponding values for `O=C(Nc1ccc(Cn2nc(Cl)c(N3CCCNCC3)cc2=O)cc1)Nc1ccc(-c2ccccc2)cc1` are 19.7%, 15.5% and 16.6%.
For `NC1CCN(Cc2ccc(-c3ccc(-c4nc5cc(F)ccc5[nH]4)cc3)cc2)C1` (centres undefined), in that order: 6.38%, 4.78% and -0.01%.
On to `COc1cccc(NC(=O)Nc2ccc(Nc3nc(C)cc(N4CCCC4)n3)cc2)c1`, for which the inhibition in assay [1] was 1.91%; in assay [2] it was 1.07%; in assay [3] it was 1.4%.
For `FC(F)(F)c1ccc2[nH]c(-c3ccc(-c4cccc(CN5CCN(CCN6CCOCC6)CC5)c4)cc3)nc2c1`, in that order: 1.77%, 3.69% and 2.25%.
Regarding `O=c1cc(NCCCNCc2cc(Cl)cc(Cl)c2OCc2ccc(Cl)cc2)[nH]c2ccccc12`, the inhibition in assay [1] amounted to 1.67%; in assay [2] it was 0.9%; in assay [3], 3.19%.
The corresponding values for `N#Cc1c(N2CCN(c3ccc(F)cc3)CC2)nc(N)c2c(N)nc3c(c12)CC(=O)N3C1CC1` are -2.19%, 5.18% and 13.5%.
For the compound `Cc1noc(C)c1C(=O)N1CCCC(c2[nH]c3c(C)cccc3c2-c2ccncc2)C1` (centres undefined), the inhibition in assay [1] stood at 2.42%; in assay [2], 3%; in assay [3], 2%.
For `COc1cc(NC(=O)N2CCc3ccc(OCCN4CCCCC4)cc32)cc(C(F)(F)F)c1`, in that order: 0.69%, 1.18% and 3.59%.
`CN(C)CCOc1ccc(-c2cc(-c3ccc(Cl)c(O)c3)c(-c3ccncc3)o2)cc1`: the inhibition in assay [1] was 4.55%; in assay [2], -0.72%; in assay [3], 4.9%.
For `CN(C)Cc1ccc(-c2ccc(NC(=O)c3ccc4c(=O)n(Cc5ccoc5)cnc4c3)cc2)cc1`, in that order: 1.36%, 1.35% and -0.37%.
Regarding `CCc1ccccc1N1CCN(CCCC(=O)c2ccc(NC(=O)c3ccc(Cl)cc3)cc2)CC1`, the inhibition amounted to 3.6% in assay [1], 3.75% in assay [2] and 4.09% in assay [3].
Regarding `CCC1CN2CCc3c([nH]c4ccccc34)C2CC1CC1NCCc2cc(OC)c(OC)cc21` (centres undefined), the inhibition was determined as 1.68% in assay [1], 4.6% in assay [2] and 0.99% in assay [3].
The corresponding values for `CCCN(CCC)CCCNc1ccc(C(=O)Nc2ccc(C)c(F)c2)cc1[N+](=O)[O-]` are 76.3%, 74.6% and 74%.
For `O=C(Nc1cccc(CN2CCCN(Cc3ccc(O)cc3)CC2)c1)c1cccc(C(F)(F)F)c1`, in that order: 10.5%, 9.62% and 11.3%.
The corresponding values for `Cn1c(Cc2ccccc2)nnc1Sc1ccc(C#N)c([N+](=O)[O-])c1` are 3.85%, 1.84% and -3.07%.
Turning to `CNCc1cccc2nc(-c3ccc(Cc4cc(Cl)ccc4OCC(C)C)o3)[nH]c12`, the inhibition is 4.31% in assay [1], 2.61% in assay [2] and 3.52% in assay [3].
For `CCC[C@@H](C(=O)NCCc1cccc(OC)c1)N1C(=O)c2c(ccc(OC)c2OC)C1C(=O)Nc1c(C)cccc1C` (some centres undefined), in that order: 0.5%, 0% and 0.1%.
The corresponding values for `COc1ccc(-c2cccc(NC(=O)c3ccc(Cl)cc3)c2)cc1CN1CCNCC1` are 2.69%, 0.49% and -0.7%.
For `CCNc1cc(C(=O)N[C@@H](Cc2ccccc2)[C@H](O)CNC(C)C)cc(N2CC(c3ccccc3)CCS2(=O)=O)c1` (some centres undefined), in that order: 2.23%, 2.11% and 4.05%.
Take `Cc1nnc2c(NC(=O)/C=C/c3ccc(OC(F)(F)F)cc3)cc3cc(Cl)ccc3n12`: the inhibition in assay [1] worked out at 0.28%; in assay [2] it was 0.28%; in assay [3] it was 0.55%.
Turning to `Cc1[nH]c(C)c(-c2ccc(Oc3ccccc3)cc2)c(=O)c1Br`, the results for the inhibition in assay [1], in assay [2] and in assay [3] were 1.44%, 1.17% and -0.53%, respectively.
For `Nc1ncc(-c2ccc(F)cc2)cc1-c1nc2ccc(Cl)cc2[nH]1`, in that order: 4.48%, 5.54% and 2.11%.
`CC(=O)c1ccc(S(=O)(=O)N2CCC(C(=O)Nc3ccccc3N3CCCC3)CC2)cc1`: the inhibition in assay [1] was 0.87%; in assay [2], 0.67%; in assay [3], -0.38%.
Consider `CCCNCc1ccc(-c2ccc(CN(Cc3cnc(C)cn3)C(=O)c3nn(-c4ccccc4)nc3C)cc2)nc1`, for which the inhibition is 2.69% in assay [1], 0.9% in assay [2] and -6.47% in assay [3].
The corresponding values for `Cc1ccc(NC(=O)c2ccnc(N3CCN(c4ccncc4)CC3)c2)cc1F` are 3.18%, 4.4% and 4.05%.
The corresponding values for `COc1cc(OCCCN(C)Cc2ccc(OC)c(OC)c2)ccc1NC(=O)c1cccc2c(O)c3cccc(F)c3nc12` are 2.95%, 2.52% and 0.63%.
The corresponding values for `COc1ccc(C=NN=c2cc(C)[nH]c3ccccc23)c2ccccc12` are 8.8%, 6.92% and 2.26%.
Regarding `N=C(N)NC(=O)Nc1cc(Br)c(Cl)c(Br)c1`, the inhibition was -0.91% in assay [1], -1.3% in assay [2] and -1.76% in assay [3].
Consider `Cc1nc(N)nc(N)c1OCc1cccc2ccccc12`, for which the inhibition in assay [1] is 0.2%; in assay [2], 1.33%; in assay [3], -1.23%.
`COc1cc(C(=O)N2CCN(C(C)C)CC2)ccc1CN(C)CCCN1CCN(c2cccc(Cl)c2Cl)CC1`: the inhibition in assay [1] turned out to be 0.76%; in assay [2], 0.33%; in assay [3], 0.31%.
For `Cc1cccc2nc(-c3ccc(-c4ccc(CN5CCC(CO)CC5)cc4)s3)[nH]c12`, in that order: 3.72%, 2.43% and 0.87%.
For `CNCCNCc1ccc(-c2ccc(-c3nc4cc(F)ccc4[nH]3)cc2)cc1`, in that order: 0.55%, 0.64% and 0.13%.
For `CCOC(=O)CNC(=O)N1CCN(C(=O)NCC(=O)OCC)CC1`, the inhibition in assay [1] worked out at 0.06%; in assay [2], 0.22%; in assay [3], 1.45%.
For `CC(C)(C)c1ccc(CN2CCCCC(NC(=O)c3cc(-c4ccccc4Cl)cs3)C2)cc1` (centres undefined), in that order: 2.83%, 3.91% and 1%.
For `COc1ccc2c(=NN=Cc3ccc(OC)c4ccccc34)cc(C)[nH]c2c1`, in that order: 0.09%, 1.71% and 1.11%.
As for `Nc1cccc(CNCc2cccc(-c3ccc(-c4nc5ccccc5[nH]4)cc3)c2)c1`, the inhibition in assay [1] is -1.29%; in assay [2], -0.89%; in assay [3], -0.37%.
